HCV inh: inhibitors of hepatitis C virus infection. 340,000 tested, 3.4% active. Huh7.5.1 HCVcc-Cre infection, luciferase reporter, 44 h. AID 651820. Potency, µM (series often up to 41.8 µM), inactives show at the highest dose activity change, negative = inhibition, most hits filed as inhibitors; active = well fitted inhibition curve with a large enough effect; inconclusive = small, poorly fitted or top-dose-only effect, or another doubt; inactive = no such curve, though single readings can be large or run the other way; note: potency is the fitted concentration of half-maximal effect; % is set by controls: 0 for no effect and ±100 for the full control effect
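A cell-based infection assay in which seeded cells (1,000 per well) receive test compound after 4 h, are inoculated with HCVcc-Cre at approximately 0.5 moi, and are incubated 44 h before luminescence detection.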
Lassa entry inh: blocks Lassa virus binding to or entry into cells; 300,000 tested, 1.2% active; Potency, µM (titrated, usually from 37.9 µM), for the others: at the highest dose activity change, negative = inhibition, usual class: inhibitors; AID 540256; Lassa virus pseudotype entry inhibition, cell reporter; calls by dose curve; tested in HEK293 cells; note: potency is the fitted concentration of half-maximal effect; % is set by controls: 0 for no effect and ±100 for the full control effect; nearly all actives have a fitted effect of over 50% in size
Shiga inhibitor: blocks Shiga toxin action in Vero cells | Vero cells, Shiga toxin protein synthesis inhibition reporter | inhibition, % at 38.7 µM | 290,000 tested, 9.2% active | AID 2315; in the data active = inhibition mostly above about 28%, no sharp cut-off; inactive = mostly below about 43%; note: 0% is about no effect
Cycloheximide cs: counter-screen hit for Shiga toxin inhibitors, cycloheximide | max response, % | cell reporter, cycloheximide protein synthesis inhibition counterscreen | 300,000 tested, 12% active | AID 2314; in the data active = max response mostly above about 13%, no sharp cut-off; inactive = mostly below about 14%; note: read at 38.3 µM for the half of the compounds with a filed dose; 0% is about no effect
Marburg entry inh: inhibitors of Marburg virus binding or cell entry | Marburg virus pseudotyped entry inhibition, cell reporter | Potency, µM (top dose mostly 37.8 µM), for inactives: at the highest dose activity change, negative = inhibition, actives largely listed as inhibitors | 300,000 tested, 1.8% active; calls by dose curve; tested in HEK293 cells; note: potency is the fitted concentration of half-maximal effect; % is set by controls: 0 for no effect and ±100 for the full control effect
FMDV antiviral: antivirals against foot and mouth disease virus. AID 1159524. 410,000 tested, 1.2% active. FMDV antiviral cell-based qHTS. Potency, µM (series often up to 57.9 µM), inactives show at the top dose activity change, negative = inhibition, usual class: inhibitors; calls by dose curve; tested in HEK293T cells; note: read-out not given here; potency is the fitted concentration of half-maximal effect; % is set by controls: 0 for no effect and ±100 for the full control effect; nearly all actives have a fitted effect of over 45% in size
Active calls of the source: *; i = inactive; ? = inconclusive; / = no result given; ! = not confirmed by another sample; [ ] = another dose, or the depositor's remark. This is a sample that favours compounds with a hit; in the whole collection about 13% have one here.

SMILES	HCV inh	Lassa entry inh	Shiga inhibitor	Cycloheximide cs	Marburg entry inh	FMDV antiviral
CC(C)CC(=O)Nc1ccc(-c2cn3ccsc3n2)cc1	?	3%	33*	19*	-12%	-24%
COc1cccc(NC(=O)COC(=O)c2ccccc2C(=O)N2CCN(c3ccccc3)CC2)c1	?	?	4	2	?	18µM*
Cc1ccc2nc(-c3ccc(O)cc3)oc2c1	4%	?	14	19*	5.6µM*	13µM*
CSc1ccc(/C=C/C(=O)OCC(=O)N2CCCCCC2)cc1	-13%	5%	/	/	13%	8%
COc1cccc(C(=O)NCc2nc(-c3cccc(NC(=O)c4ccoc4C)c3)oc2C)c1OC	/	/	/	/	/	20µM*
O=C(NCCN1CCOCC1)c1cc2ccccc2o1	12%	10%	-3	-4	14%[46.1 µM]	14%
CCN(c1ccccc1)S(=O)(=O)c1ccc(Cl)c(NC(=O)CN2CCCCCC2)c1	14µM*	?	3	3	?	?
N/C(=N\OC(=O)CCC1CCCC1)c1cccnc1	39%	3%	19	15*	?	-17%
NC(=O)CCCn1c(C(=O)c2ccc(Cl)cc2)c2ccc([N+](=O)[O-])cc2[n+]1[O-]	?	/	/	/	/	-3%
Cn1cc(CN2CCC[C@H]2CO)c(-c2cccc(Cl)c2)n1	9%	/	-10	27*	/	-7%
Cc1noc(NS(=O)(=O)c2ccc(N/C=C\C(=O)c3cccs3)cc2)c1C	-1%	2%	94*	43*	5%	13%
COc1cc(-c2cc3nc(C)c(C)c(=O)n3[nH]2)cc(OC)c1OC	-19%	-13%	-9	2	-15%	/
O=C(O)c1ccc(-c2noc(-c3cccc(C(F)(F)F)c3)n2)cc1	/	/	/	/	/	19%
COc1ccc(/C=N\NC(=O)c2ccccc2F)cc1COc1ccc(F)cc1F	?	?	32*	24*	?	-2%
COC(=O)c1ccc(OC)c(CSc2nnc(-c3ccc(C(C)(C)C)cc3)o2)c1	?	?	-10	-5	?	-26%
Cc1ccc2nc(-c3sc4nc(C)ccc4c3N)[nH]c2c1	?	?	44*	33*	-7%	?
N#C/C(=C\c1c[nH]c2ccccc12)C(=O)Nc1ncc(Cc2ccc(Cl)cc2Cl)s1	35µM*	?	9	-4	?	0%
CCOC(=O)N1CCC(NC(=O)c2ccc3c(c2)N(Cc2ccccc2)C(=O)c2ccccc2S3=O)CC1 (stereo unspecified)	/	15%[46.1 µM]	/	/	-1%[46.1 µM]	2%
CC(=O)Nc1ccc(C(=O)N/N=C(\C)CC(=O)Nc2ccc(OCc3ccccc3)cc2)cc1	5%	16%	-2	18*	?	2%
OCCNC(=S)NC1CCCCC1	-6%	-5%	21	-3	1%	5%
Brc1ccc(OCc2nc(-c3ccccn3)n[nH]2)cc1	?	-27%	34	29*	-26%	-1%
CCN(C(=O)CC(C)C)c1nnc(Cn2nnc3ccccc32)s1	13µM*	?	21	5	-48%[46.1 µM]	?
COc1cccc2[nH]c3c(N4CCCCC4)ncnc3c12	-2%	15%	67	45*	10%	2%
CCN(C(=O)c1ccco1)c1nc(-c2ccc(OC)cc2)cs1	22µM*	/	59	41*	/	58%
COc1ccc(C(=O)c2sc3nc(-c4ccccc4)ccc3c2N)cc1OC	?	?	-16	-3	-24%	-21%
SMILES	HCV inh	Lassa entry inh	Shiga inhibitor	Cycloheximide cs	Marburg entry inh	FMDV antiviral
CCCc1cc(C(=O)Nc2ccccc2SC)no1	-2%	/	88*	62*	/	50%
Cc1cc(C)nc(N/N=C/c2cccc3ccccc23)n1	-16%	7%	15	47*	4%	19%
Cc1ccsc1/C=N/NC(=O)c1ccc2c(c1)OCCO2	-16%	?	23	23*	3.2µM*	-15%
CCn1c(SCC(=O)N/N=C/c2cc(OC)c(OC)c(OC)c2)nc2ccccc21	?	-16%	2	9	?	25µM*
COCC(C)Nc1ncnc2c1cnn2-c1ccc(Cl)cc1 (stereo unspecified)	?	?	101*	33*	?	-9%
O=C(/C=C\c1ccccc1)Nc1ccc(NC(=O)c2ccco2)cc1	?	-27%	5	4	-13%[14.2 µM]	-21%
COc1ccc(NC(=O)c2cc(-c3ccco3)nc3ccccc23)cc1S(=O)(=O)N1CCOCC1	8.9µM*	/	10	-1	/	-29%
O=C(/C=C/c1ccc(Cl)cc1)Nc1ccc(CN2CCOCC2)cc1	?	-24%[46.1 µM]	-5	2	?	?
COc1ccc2nc(-c3cccc(N)c3)[nH]c2c1	-16%	11µM*	32	18*	10µM*	0%
CCC(C)Nc1ncnc2c1cnn2-c1ccc(F)cc1 (stereo unspecified)	/	-1%[46.1 µM]	/	/	/	-4%
O=C(COC(=O)C1CCN(S(=O)(=O)c2cccc3cccnc23)CC1)c1ccccc1	2%	9%	-12	1	?	-1%
CCCn1c(SCC(=O)c2ccc3c(c2)OCCO3)nnc1-c1ccco1	-20%	?	-2	-5	-11%[46.1 µM]	-16%
COC(=O)C(=Cc1ccc(-c2ccsc2C(=O)OC)o1)C(=O)OC	-5%	-2%	45*	38*	-31%[14.2 µM]	-10%
CN(C)c1ncc(C2=C(Cl)C(=O)C(N3CCCC3)=C(Cl)C2=O)s1	7.9µM*	?	/	/	?	?
CCOC(=O)Cn1nc(C)c(NC(=O)CCc2ccc(OC)cc2)c1C	13%	0%	14	-1	16%[46.1 µM]	-7%
COc1ccc(C(=O)O)cc1S(=O)(=O)N(C)C	12%	?	16	-1	14%[46.1 µM]	-22%
O=C(C1COc2ccccc2O1)N1CCc2ccccc21 (stereo unspecified)	7%	12%	67*	68*	-2%	/
COc1ccc(C2CC(c3ccc4ccccc4c3)=NN2C(=O)CN2CCC(C(N)=O)CC2)cc1 (stereo unspecified)	-24%	2%	79*	57*	1%	0%
CCn1c(SCC(N)=O)nc2cc(S(=O)(=O)N3CCOCC3)ccc21	4%	-4%	23	-5	12%[46.1 µM]	0%
CCN(CC)S(=O)(=O)c1ccc(C(=O)OC2CCCCC2CN(C)C)cc1 (stereo unspecified)	5%	-2%	19	-2	13%	23%
CN(C)C(=O)COC(=O)c1ccc(S(=O)(=O)NCc2ccco2)cc1	17%	/	-17	5	/	-3%
O/N=C1\CCCC\C1=C/c1ccccc1	3%	-1%	1	3	17%	-20%
O=C1CCCCC1C(Nc1ccc(Cl)cc1)c1ccccc1 (stereo unspecified)	-14%	3%	27	7	-9%	-23%
CC(=O)Nc1cccc(/C(C)=N/NC(=O)c2cccs2)c1	-1%	11%[46.1 µM]	46*	56*	?	13%
O=C(NCCc1ccccc1)c1ccc(-c2ccccc2C(F)(F)F)o1	-7%[8.37 µM]	?	-9	1	4%	0%
CC(C)OC(=O)Cn1nnc(-c2ccccc2)n1	8%	-1%	-5	12	?	22%
